# Experimental data from article PMC7862700, “An all-to-all approach to the identification of sequence-specific readers for epigenetic DNA modifications on cytosine”.
# Legend:
# Assay in all cases: DAPPL (digital affinity profiling via proximity ligation, sequencing); 10 mM Tris-HCl pH 7.5, 50 mM NaCl, 1 mM DTT, 4% glycerol, room temperature, 30 min; GST-TFs on glutathione beads, 16-mer random dsDNA library, 0.1% formaldehyde crosslink after washing; high values mean tight binding
# FLI1 = target: T1, FLI1 (Homo sapiens, UniProt Q01543 1-452); settings: protein: recombinant; tags: N-terminal GST; dsDNA, one strand shown
# T1 sequence: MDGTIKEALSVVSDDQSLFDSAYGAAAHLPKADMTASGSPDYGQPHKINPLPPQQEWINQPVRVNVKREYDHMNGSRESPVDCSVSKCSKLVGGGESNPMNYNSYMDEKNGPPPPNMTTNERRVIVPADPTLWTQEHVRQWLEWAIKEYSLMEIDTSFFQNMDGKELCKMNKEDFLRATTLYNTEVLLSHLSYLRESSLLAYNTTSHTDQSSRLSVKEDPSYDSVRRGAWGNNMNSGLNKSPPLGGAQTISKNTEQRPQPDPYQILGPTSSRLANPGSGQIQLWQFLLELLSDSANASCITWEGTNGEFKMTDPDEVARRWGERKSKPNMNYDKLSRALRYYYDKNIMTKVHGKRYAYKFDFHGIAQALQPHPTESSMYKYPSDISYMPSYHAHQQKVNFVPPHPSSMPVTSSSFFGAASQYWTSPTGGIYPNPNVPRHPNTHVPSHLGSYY
# Summary of the method: (§1)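 Human transcription factors were made in yeast as GST fusions, captured on glutathione beads and barcoded with DNA. With a tag-only sample included, the pool was incubated with 200 nmole of a random double-stranded 16-mer DNA library in Tris/NaCl/DTT/glycerol buffer at room temperature for 30 min, then crosslinked with 0.1% formaldehyde after washing, ligated by proximity, amplified and sequenced. For binding signal, each hexamer's read frequency for a factor is divided by its frequency for the tag-only sample.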
# ELK1 = target: T2, ELK1 (Homo sapiens, UniProt P19419 1-428); settings: protein: recombinant; tags: N-terminal GST; dsDNA, one strand shown
# T2 sequence: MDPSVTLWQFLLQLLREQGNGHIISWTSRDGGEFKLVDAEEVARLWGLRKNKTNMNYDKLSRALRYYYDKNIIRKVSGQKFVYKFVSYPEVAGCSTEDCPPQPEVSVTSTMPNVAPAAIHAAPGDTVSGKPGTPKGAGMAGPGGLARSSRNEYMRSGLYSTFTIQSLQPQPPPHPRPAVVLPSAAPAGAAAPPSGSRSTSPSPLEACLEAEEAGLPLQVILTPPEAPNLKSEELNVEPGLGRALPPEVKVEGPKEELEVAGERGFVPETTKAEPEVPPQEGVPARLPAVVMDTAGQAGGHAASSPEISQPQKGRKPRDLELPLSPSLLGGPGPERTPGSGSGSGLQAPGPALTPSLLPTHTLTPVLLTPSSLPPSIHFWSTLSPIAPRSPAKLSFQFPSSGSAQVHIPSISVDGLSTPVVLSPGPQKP
# Summary of the method: as §1
# GABPA = target: T3, GABPA (Homo sapiens, UniProt Q06546 1-454); settings: protein: recombinant; tags: N-terminal GST; dsDNA, one strand shown
# T3 sequence: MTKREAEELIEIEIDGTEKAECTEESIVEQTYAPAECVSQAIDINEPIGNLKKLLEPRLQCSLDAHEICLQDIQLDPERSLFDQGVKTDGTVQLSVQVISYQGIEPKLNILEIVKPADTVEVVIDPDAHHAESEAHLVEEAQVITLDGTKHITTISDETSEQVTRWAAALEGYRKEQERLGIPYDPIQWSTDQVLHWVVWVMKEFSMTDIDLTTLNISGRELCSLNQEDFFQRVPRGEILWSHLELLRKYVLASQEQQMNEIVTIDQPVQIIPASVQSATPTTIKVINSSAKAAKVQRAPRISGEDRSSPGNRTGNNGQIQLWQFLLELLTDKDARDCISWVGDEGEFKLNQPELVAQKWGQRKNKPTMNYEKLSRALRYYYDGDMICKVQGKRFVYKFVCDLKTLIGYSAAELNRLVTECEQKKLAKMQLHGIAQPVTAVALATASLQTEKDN
# Summary of the method: as §1
# ERG = target: T4, ERG (Homo sapiens, UniProt P11308 1-479); settings: protein: recombinant; tags: N-terminal GST; dsDNA, one strand shown
# T4 sequence: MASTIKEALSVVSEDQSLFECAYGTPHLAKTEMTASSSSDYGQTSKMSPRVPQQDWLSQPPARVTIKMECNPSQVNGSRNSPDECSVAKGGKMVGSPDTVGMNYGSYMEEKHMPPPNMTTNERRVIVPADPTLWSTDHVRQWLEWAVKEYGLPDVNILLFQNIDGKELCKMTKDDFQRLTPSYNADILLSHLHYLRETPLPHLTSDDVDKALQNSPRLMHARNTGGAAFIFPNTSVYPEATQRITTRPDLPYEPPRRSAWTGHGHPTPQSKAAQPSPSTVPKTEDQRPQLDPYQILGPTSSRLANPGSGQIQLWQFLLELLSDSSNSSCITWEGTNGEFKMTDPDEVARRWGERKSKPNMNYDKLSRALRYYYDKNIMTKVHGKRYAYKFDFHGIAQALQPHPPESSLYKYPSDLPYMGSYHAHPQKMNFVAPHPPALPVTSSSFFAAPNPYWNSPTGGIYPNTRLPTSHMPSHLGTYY
# Summary of the method: as §1
# ELF1 = ELF1 (Homo sapiens, UniProt P32519 1-619); settings: protein: recombinant; tags: N-terminal GST; dsDNA, one strand shown
# Sequence of ELF1 (P32519 whole entry): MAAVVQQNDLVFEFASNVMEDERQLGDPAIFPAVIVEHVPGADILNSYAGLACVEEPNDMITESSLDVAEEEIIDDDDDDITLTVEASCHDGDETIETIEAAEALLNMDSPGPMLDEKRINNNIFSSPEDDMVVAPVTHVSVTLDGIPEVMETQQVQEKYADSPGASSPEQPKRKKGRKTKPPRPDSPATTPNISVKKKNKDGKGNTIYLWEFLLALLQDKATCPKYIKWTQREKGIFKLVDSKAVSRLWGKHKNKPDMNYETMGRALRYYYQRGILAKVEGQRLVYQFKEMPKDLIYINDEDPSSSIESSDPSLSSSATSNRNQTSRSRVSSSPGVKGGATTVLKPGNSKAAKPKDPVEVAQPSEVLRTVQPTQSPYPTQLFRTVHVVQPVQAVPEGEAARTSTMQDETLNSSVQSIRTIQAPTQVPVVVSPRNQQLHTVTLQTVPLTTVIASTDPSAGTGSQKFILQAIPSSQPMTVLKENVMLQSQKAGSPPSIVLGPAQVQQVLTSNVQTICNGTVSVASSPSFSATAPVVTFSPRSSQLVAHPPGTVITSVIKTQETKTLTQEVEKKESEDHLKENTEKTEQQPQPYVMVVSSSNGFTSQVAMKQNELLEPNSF
# Summary of the method: as §1
# EHF = target: T5, EHF (Homo sapiens, UniProt Q9NZC4 1-300); settings: protein: recombinant; tags: N-terminal GST; dsDNA, one strand shown
# T5 sequence: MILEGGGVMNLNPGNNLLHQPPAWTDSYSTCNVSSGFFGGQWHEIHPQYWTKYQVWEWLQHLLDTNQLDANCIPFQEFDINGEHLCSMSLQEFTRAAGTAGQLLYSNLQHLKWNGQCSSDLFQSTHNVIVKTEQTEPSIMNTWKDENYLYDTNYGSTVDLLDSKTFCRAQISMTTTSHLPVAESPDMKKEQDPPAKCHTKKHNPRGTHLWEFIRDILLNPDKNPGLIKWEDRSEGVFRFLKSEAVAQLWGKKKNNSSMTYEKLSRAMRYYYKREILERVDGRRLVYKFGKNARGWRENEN
# Summary of the method: as §1
# SPI1 = SPI1 (Homo sapiens, UniProt P17947 1-270); settings: protein: recombinant; tags: N-terminal GST; dsDNA, one strand shown
# Summary of the method: as §1
# SPIB = SPIB (Homo sapiens, UniProt Q01892 1-262); settings: protein: recombinant; tags: N-terminal GST; dsDNA, one strand shown
# Sequence of SPIB (Q01892 whole entry): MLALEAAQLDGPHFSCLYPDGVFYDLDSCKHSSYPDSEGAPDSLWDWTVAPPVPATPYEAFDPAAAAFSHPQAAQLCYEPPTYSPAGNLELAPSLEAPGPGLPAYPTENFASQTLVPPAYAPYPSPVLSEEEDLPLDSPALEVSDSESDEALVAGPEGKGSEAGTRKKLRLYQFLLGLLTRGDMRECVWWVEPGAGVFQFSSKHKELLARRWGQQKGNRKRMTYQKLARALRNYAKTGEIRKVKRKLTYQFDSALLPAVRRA
# Summary of the method: as §1
# ELK3 = target: T6, ELK3 (Homo sapiens, UniProt P41970 1-407); settings: protein: recombinant; tags: N-terminal GST; dsDNA, one strand shown
# T6 sequence: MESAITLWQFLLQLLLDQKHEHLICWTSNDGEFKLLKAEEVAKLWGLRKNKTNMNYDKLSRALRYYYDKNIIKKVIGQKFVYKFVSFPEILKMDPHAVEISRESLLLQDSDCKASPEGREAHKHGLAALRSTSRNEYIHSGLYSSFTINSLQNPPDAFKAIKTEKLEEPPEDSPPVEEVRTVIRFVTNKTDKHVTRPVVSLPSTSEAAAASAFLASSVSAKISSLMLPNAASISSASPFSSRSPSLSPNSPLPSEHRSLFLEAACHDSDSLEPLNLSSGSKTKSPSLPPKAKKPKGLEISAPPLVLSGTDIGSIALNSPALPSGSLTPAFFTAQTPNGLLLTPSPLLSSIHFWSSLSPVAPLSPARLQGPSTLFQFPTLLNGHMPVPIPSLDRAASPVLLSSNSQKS
# Summary of the method: as §1
# FEV = target: T7, FEV (Homo sapiens, UniProt Q99581 1-238); settings: protein: recombinant; tags: N-terminal GST; dsDNA, one strand shown
# T7 sequence: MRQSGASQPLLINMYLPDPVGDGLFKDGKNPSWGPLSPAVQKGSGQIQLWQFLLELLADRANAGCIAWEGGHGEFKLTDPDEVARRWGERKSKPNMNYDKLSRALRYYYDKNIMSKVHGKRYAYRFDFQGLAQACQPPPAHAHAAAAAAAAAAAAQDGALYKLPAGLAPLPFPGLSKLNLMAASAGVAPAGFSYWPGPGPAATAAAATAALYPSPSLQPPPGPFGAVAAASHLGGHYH
# Summary of the method: as §1
# ETV5 = ETV5 (Homo sapiens, UniProt P41161 1-510); settings: protein: recombinant; tags: N-terminal GST; dsDNA, one strand shown
# Sequence of ETV5 (P41161 whole entry): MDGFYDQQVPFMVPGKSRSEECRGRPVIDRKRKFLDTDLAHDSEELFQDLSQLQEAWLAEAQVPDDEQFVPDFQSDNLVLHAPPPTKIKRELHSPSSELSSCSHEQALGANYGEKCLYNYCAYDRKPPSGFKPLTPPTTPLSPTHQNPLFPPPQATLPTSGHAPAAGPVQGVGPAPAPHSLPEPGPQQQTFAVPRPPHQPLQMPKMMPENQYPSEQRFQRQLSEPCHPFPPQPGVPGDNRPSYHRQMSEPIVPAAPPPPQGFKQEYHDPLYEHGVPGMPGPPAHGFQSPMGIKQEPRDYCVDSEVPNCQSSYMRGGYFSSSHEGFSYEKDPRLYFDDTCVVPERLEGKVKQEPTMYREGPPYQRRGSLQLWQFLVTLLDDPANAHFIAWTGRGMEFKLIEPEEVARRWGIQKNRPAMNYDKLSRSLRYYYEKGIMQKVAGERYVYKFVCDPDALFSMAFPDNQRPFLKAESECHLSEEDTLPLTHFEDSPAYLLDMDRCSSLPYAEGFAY
# Summary of the method: as §1
# HSF1 = HSF1 (Homo sapiens, UniProt Q00613 1-529); settings: protein: recombinant; tags: N-terminal GST; chain copies: 3; dsDNA, one strand shown
# Sequence of HSF1 (Q00613 whole entry): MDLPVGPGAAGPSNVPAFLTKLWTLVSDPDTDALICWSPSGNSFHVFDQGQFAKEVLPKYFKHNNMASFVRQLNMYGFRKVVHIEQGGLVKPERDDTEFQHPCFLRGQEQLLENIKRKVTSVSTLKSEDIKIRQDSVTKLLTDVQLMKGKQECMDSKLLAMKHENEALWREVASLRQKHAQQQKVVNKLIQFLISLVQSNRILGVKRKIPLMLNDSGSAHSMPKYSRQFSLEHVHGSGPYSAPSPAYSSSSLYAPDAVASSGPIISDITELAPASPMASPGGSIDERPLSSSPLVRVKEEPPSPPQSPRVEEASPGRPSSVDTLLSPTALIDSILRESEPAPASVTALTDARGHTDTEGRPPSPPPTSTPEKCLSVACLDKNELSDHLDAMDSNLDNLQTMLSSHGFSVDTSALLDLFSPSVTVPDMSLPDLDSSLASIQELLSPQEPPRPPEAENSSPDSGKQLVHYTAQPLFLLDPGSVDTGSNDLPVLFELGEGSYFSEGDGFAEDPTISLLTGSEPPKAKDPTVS
# Summary of the method: as §1
# SPIC = target: T8, SPIC (Homo sapiens, UniProt Q8N5J4 1-248); settings: protein: recombinant; tags: N-terminal GST; dsDNA, one strand shown
# T8 sequence: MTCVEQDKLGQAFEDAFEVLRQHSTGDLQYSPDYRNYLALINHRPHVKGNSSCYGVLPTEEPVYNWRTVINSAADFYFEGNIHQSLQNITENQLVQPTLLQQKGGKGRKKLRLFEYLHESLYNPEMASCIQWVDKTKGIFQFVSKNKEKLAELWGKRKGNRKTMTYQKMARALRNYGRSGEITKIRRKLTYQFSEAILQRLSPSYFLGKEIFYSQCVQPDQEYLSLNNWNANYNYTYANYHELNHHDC
# Summary of the method: as §1
# ELF4 = ELF4 (Homo sapiens, UniProt Q99607 1-663); settings: protein: recombinant; tags: N-terminal GST; dsDNA, one strand shown
# Sequence of ELF4 (Q99607 whole entry): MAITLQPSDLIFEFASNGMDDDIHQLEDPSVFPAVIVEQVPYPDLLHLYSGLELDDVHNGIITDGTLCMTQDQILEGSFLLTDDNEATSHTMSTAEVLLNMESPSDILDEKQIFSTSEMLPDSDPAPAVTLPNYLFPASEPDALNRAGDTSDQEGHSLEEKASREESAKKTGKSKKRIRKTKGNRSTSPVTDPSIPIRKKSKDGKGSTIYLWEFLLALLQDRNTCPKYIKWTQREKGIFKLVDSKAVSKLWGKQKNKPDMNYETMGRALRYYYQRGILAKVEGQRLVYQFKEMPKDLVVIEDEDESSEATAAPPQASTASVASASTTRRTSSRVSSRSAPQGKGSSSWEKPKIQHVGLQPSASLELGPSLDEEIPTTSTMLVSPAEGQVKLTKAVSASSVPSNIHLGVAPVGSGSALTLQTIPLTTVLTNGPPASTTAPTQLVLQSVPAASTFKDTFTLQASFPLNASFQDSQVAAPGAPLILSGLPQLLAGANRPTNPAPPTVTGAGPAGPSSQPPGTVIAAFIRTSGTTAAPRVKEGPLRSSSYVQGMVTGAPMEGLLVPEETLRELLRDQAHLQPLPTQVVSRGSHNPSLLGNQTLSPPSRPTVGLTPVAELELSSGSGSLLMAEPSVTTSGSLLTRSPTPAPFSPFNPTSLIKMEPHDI
# Summary of the method: as §1
# ELK4 = target: T9, ELK4 (Homo sapiens, UniProt P28324-2 1-405); settings: protein: recombinant; tags: N-terminal GST; dsDNA, one strand shown
# T9 sequence: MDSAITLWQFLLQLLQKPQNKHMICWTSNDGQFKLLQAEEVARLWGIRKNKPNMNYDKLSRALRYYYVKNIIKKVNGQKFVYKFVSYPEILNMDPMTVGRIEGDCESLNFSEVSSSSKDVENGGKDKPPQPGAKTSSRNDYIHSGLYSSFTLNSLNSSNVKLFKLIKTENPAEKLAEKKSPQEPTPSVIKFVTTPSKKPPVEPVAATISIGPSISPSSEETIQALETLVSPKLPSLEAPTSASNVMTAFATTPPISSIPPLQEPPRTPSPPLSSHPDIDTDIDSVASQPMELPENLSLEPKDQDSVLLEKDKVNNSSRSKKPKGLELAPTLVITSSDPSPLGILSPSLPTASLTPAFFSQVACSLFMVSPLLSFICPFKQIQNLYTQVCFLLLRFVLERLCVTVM
# Summary of the method: as §1
# ETV2 = target: T10, ETV2 (Homo sapiens, UniProt O00321 1-342); settings: protein: recombinant; tags: N-terminal GST; dsDNA, one strand shown
# T10 sequence: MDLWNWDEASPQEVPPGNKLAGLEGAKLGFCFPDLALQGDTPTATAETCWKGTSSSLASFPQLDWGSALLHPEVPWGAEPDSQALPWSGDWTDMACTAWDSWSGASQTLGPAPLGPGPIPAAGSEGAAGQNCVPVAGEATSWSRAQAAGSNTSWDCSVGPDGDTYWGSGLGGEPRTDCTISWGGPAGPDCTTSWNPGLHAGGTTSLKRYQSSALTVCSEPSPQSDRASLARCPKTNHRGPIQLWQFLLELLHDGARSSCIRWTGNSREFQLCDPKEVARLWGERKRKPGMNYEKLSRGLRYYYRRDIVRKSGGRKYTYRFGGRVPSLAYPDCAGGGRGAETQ
# Summary of the method: as §1
# ELF3 = target: T11, ELF3 (Homo sapiens, UniProt P78545 1-371); settings: protein: recombinant; tags: N-terminal GST; dsDNA, one strand shown
# T11 sequence: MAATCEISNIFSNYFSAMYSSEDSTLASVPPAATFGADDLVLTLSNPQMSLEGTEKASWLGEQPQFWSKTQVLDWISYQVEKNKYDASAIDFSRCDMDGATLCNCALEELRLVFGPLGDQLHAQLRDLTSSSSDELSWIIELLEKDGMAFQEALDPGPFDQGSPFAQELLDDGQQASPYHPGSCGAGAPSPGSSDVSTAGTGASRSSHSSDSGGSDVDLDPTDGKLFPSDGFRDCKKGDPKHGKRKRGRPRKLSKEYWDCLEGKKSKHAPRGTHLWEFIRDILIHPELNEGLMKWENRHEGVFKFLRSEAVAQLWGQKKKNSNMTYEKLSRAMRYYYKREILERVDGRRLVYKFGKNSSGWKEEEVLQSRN
# Summary of the method: as §1
# CRX = CRX (Homo sapiens, UniProt O43186 1-299); settings: protein: recombinant; tags: N-terminal GST; dsDNA, one strand shown
# Sequence of CRX (O43186 whole entry): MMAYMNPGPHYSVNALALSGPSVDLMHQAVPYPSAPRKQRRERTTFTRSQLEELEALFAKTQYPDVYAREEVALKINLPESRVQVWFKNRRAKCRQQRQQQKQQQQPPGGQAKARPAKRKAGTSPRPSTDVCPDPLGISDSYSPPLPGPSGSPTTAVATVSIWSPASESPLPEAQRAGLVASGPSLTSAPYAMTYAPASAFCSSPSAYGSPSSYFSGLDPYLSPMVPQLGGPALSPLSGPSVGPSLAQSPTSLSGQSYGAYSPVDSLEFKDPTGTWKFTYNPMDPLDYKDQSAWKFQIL
# Summary of the method: as §1
# ETV1 = ETV1 (Homo sapiens, UniProt P50549 1-477); settings: protein: recombinant; tags: N-terminal GST; dsDNA, one strand shown
# Sequence of ETV1 (P50549 whole entry): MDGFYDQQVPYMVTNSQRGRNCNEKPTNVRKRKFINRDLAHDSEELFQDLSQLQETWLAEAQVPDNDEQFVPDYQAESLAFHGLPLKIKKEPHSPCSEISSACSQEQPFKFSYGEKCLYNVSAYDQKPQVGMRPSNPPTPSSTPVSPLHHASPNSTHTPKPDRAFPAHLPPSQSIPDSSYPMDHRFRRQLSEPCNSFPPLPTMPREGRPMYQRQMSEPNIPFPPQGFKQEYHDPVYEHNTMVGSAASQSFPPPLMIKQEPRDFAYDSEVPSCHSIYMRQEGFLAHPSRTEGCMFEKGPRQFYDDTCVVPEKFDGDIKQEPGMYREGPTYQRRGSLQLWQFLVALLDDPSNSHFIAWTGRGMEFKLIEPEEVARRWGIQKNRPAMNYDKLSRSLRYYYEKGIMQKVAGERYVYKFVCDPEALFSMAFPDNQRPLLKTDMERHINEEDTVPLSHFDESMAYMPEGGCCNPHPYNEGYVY
# Summary of the method: as §1
sequence,measurement,setting,value
TAAACC,binding signal,FLI1,"1.27 fold enrichment (6-mer frequency, TF over GST control)"
same,binding signal,ELK1,"1.22 fold enrichment (6-mer frequency, TF over GST control)"
same,binding signal,GABPA,"1.22 fold enrichment (6-mer frequency, TF over GST control)"
same,binding signal,ERG,"1.21 fold enrichment (6-mer frequency, TF over GST control)"
same,binding signal,ELF1,"1.26 fold enrichment (6-mer frequency, TF over GST control)"
same,binding signal,EHF,"1.17 fold enrichment (6-mer frequency, TF over GST control)"
same,binding signal,SPI1,"1.19 fold enrichment (6-mer frequency, TF over GST control)"
same,binding signal,SPIB,"1.31 fold enrichment (6-mer frequency, TF over GST control)"
same,binding signal,ELK3,"1.25 fold enrichment (6-mer frequency, TF over GST control)"
same,binding signal,FEV,"1.29 fold enrichment (6-mer frequency, TF over GST control)"
same,binding signal,ETV5,"1.23 fold enrichment (6-mer frequency, TF over GST control)"
same,binding signal,HSF1,"1.46 fold enrichment (6-mer frequency, TF over GST control)"
same,binding signal,SPIC,"1.13 fold enrichment (6-mer frequency, TF over GST control)"
same,binding signal,ELF4,"1.19 fold enrichment (6-mer frequency, TF over GST control)"
same,binding signal,ELK4,"1.32 fold enrichment (6-mer frequency, TF over GST control)"
same,binding signal,ETV2,"1.27 fold enrichment (6-mer frequency, TF over GST control)"
same,binding signal,ELF3,"1.35 fold enrichment (6-mer frequency, TF over GST control)"
same,binding signal,CRX,"2.11 fold enrichment (6-mer frequency, TF over GST control)"
same,binding signal,ETV1,"1.23 fold enrichment (6-mer frequency, TF over GST control)"
